Screening results as filed in PubChem.
VACV Venus inh = qHTS for Stage-Specific Inhibitors of Vaccinia Orthopoxvirus: Venus Reporter Primary qHTS; Vaccinia virus Venus reporter expression, fluorescence; Potency, µM (titrated, usually from 36.5 µM), most hits filed as inhibitors; hit rate 0.46% among 330,000; calls by dose curve; tested in A549 cells; note: nearly all actives have a fitted effect of over 30% in size
FMDV inh = High Throughput Screening for Foot and Mouth Disease Virus Antivirals; FMDV antiviral cell-based qHTS; Potency, µM (series often up to 57.9 µM), most hits filed as inhibitors; hit rate 1.2% among 410,000; AID 1159524, 2015; calls by dose curve; tested in HEK293T cells; note: read-out not given here; nearly all actives have a fitted effect of over 45% in size
VACV mCherry inh = qHTS for Stage-Specific Inhibitors of Vaccinia Orthopoxvirus: mCherry Reporter Primary qHTS; AID 720579, 2013; Potency, µM (top dose mostly 36.5 µM), usual class: inhibitors; hit rate 0.63% among 310,000; Vaccinia virus mCherry reporter infection, fluorescence; calls by dose curve; tested in A549 cells; note: nearly all actives have a fitted effect of over 35% in size
FBPA Giardia inh = qHTS Assay for Inhibitors of Fructose-1,6-bisphosphate Aldolase from Giardia Lamblia; A8B2U2; Potency, µM (highest dose often 59.6 µM), usual class: inhibitors; hit rate 0.71% among 290,000; AID 2451, 2010; purified Giardia FBPA; active = well fitted inhibition curve with a large enough effect; inconclusive = small, poorly fitted or top-dose-only effect, or effect the other way; note: nearly all actives have a fitted effect of over 55% in size
Target sequence (A8B2U2 whole entry, looked up): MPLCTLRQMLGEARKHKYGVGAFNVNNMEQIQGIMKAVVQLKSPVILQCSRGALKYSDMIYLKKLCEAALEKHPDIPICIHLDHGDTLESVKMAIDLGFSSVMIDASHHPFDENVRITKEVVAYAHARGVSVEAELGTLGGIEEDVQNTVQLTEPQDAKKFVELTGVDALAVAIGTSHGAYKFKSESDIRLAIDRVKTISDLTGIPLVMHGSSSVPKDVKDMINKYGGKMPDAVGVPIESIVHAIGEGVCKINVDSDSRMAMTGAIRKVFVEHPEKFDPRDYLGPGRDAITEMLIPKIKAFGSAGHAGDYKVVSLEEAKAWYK
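Giardia FBPA (40 nM reagent) was preincubated 10 min at RT with compound (up to 57.5 uM final), then substrate plus GAPDH/TPI/NAD/arsenate coupling system with diaphorase/resazurin was added; resorufin fluorescence (525/598 nm) was read after 20 min.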
Large screens that a line does not name were inactive. Rows were chosen to be rich in hits. Some 2.2% of all compounds tested hit in one or more screens of this group.

CCc1ccc(NC(=O)COC(=O)C2(c3ccc(Cl)cc3)CCCC2)cc1	FMDV inh 20µM
O=C(Nc1ccc(F)c(F)c1)c1cnn2c1NC(=C1CC1)C=C2C(F)(F)F	none (no result: FMDV inh, FBPA Giardia inh)
O=C(CCCC(=O)NCc1ccccc1)NCc1ccccc1	none
CCC(C)Sc1ccc(-c2nc3ccccn3c2NCc2ccccc2)cc1OC (stereo not drawn)	VACV Venus inh inconclusive, FMDV inh 40µM, VACV mCherry inh inconclusive (no result: FBPA Giardia inh)
O=C(COC(=O)c1cc([N+](=O)[O-])ccc1N1CCOCC1)Nc1ccc(Cl)cc1	FMDV inh inconclusive (no result: FBPA Giardia inh)
C=C1CCN(C(C(=O)NCc2ccc(Cl)c(Cl)c2)C(C)C)S(=O)(=O)c2ccccc21 (stereo not drawn)	none (no result: VACV Venus inh, FMDV inh, VACV mCherry inh)
COc1ccc(NC(=O)C2CC2)cc1S(=O)(=O)N1CCOCC1	none (no result: VACV Venus inh, VACV mCherry inh, FBPA Giardia inh)
CCc1ccc(/C=C2\SC(=S)N(CCCC(=O)Nc3ccccn3)C2=O)cc1	FMDV inh 20µM (no result: VACV mCherry inh)
CN1/C(=C\C=C2C(=O)NC(=S)NC2=O)C(C)(C)c2ccccc21	none
CC[n+]1c(/C=C2/C=C(C)CC(C)(C)C2)sc2ccc(OC)cc21	FMDV inh 20µM, FBPA Giardia inh inconclusive (no result: VACV mCherry inh)
C[n+]1c2n(c3ccccc31)N=C(c1cc(C(C)(C)C)c(O)c(C(C)(C)C)c1)CS2	VACV Venus inh 10µM, FMDV inh 14.1µM, VACV mCherry inh inconclusive
COC(=O)CCC(C)C1CCC2C3CC[C@H]4CC(O)CC[C@@]4(C)C3CC(O)[C@]12C (stereo partly drawn)	VACV Venus inh 10µM, VACV mCherry inh inconclusive
CC(C)C[C@H](NC(=O)[C@H](Cc1ccccc1)C[C@@H](O)[C@H](Cc1ccccc1)NC(=O)OC(C)(C)C)C(=O)N[C@@H](Cc1ccccc1)C(N)=O	none (no result: VACV Venus inh, FMDV inh, VACV mCherry inh)
CCOc1ccc(N(CC(=O)NC2CCCCC2)C(=O)CSc2nnc(COc3ccccc3)o2)cc1	none
O=C(CCCC(=O)NCc1ccc(F)cc1)NCc1ccc(F)cc1	FMDV inh 35.5µM
Cc1c(N=Nc2c(O)n(C)c(=O)n(C)c2=O)c(=O)n(-c2ccccc2)n1C	FMDV inh inconclusive
Cc1cccc(N2CCN(C(=O)C3CCCN(S(=O)(=O)c4ccc5c(c4)oc(=O)n5C)C3)CC2)c1C (stereo not drawn)	VACV Venus inh inconclusive, FMDV inh 11.2µM, VACV mCherry inh inconclusive (no result: FBPA Giardia inh)
COc1ccc(-c2cc(C)no2)cc1S(=O)(=O)N(C)c1ccc(C)cc1	none (no result: VACV Venus inh, VACV mCherry inh)
Cc1cc(-c2csc(N)n2)c(C)n1CCc1ccccc1	FMDV inh 11µM (no result: VACV Venus inh, VACV mCherry inh)
C[C@@H]1C(=O)O[C@H]2C[C@@]34[C@H]5C[C@@H](C(C)(C)C)[C@]36[C@H](OC(=O)[C@H]6O)O[C@]4(C(=O)O5)[C@]21O	none (no result: VACV Venus inh, FMDV inh, VACV mCherry inh)
Cc1ccc(NC(=O)COc2ccccc2C(=O)Nc2ccccc2)cc1	none (no result: FMDV inh, FBPA Giardia inh)
CCCCc1c(-c2ccccc2OC)ncn1CCc1cccc(OC)c1	FMDV inh 22.4µM (no result: FBPA Giardia inh)
O=C(COC(=O)c1ccc(C(F)(F)F)cc1)NC(=O)C1CCCCC1	none (no result: FMDV inh, FBPA Giardia inh)
COc1ccc(C=C2C(=O)NC(=S)NC2=O)cc1	FMDV inh inconclusive (no result: FBPA Giardia inh)
COC(=O)c1ccc(C(=O)NCC2Cc3cc(F)cc(-c4cncnc4)c3O2)cc1 (stereo not drawn)	none (no result: FBPA Giardia inh)
Cc1c(C(=O)NCC2(N3CCOCC3)CCCC2)cnn1-c1nccc(-c2ccccc2F)n1	none (no result: FBPA Giardia inh)
CN(C)CCNc1ccc(CO)c2oc3ccc(O)cc3c(=O)c12	VACV Venus inh 10µM, VACV mCherry inh inconclusive (no result: FBPA Giardia inh)
Cc1ccc(NC(=O)C(CC(C)C)N2Cc3ccccc3C2=O)cc1F (stereo not drawn)	none (no result: FBPA Giardia inh)
O=C(c1ccc(Cl)c(S(=O)(=O)N2CCCCCC2)c1)N1CCN(c2ccccn2)CC1	VACV Venus inh inconclusive, FMDV inh 28.2µM, VACV mCherry inh inconclusive
COc1ccc(C2CC(=O)N3CN(C4CCCCC4)CSC3=C2C#N)cc1 (stereo not drawn)	none (no result: FBPA Giardia inh)
COc1ccc(C)cc1Nc1n[n+](-c2ccccc2)c(-c2c(OC)ccc3ccccc23)s1	VACV Venus inh inconclusive, FMDV inh inconclusive, VACV mCherry inh 14µM (no result: FBPA Giardia inh)
COc1cc2c(cc1OC)CN(c1ccc([N+](=O)[O-])cc1C#N)CC2	FMDV inh 31.6µM
Cc1nc2c(OCC(=O)c3ccc(F)cc3)cccn2c1N(C)Cc1cccs1	none (no result: FBPA Giardia inh)
CC(NC1=CC(=O)c2cccnc2C1=O)C(O)c1ccccc1 (stereo not drawn)	VACV Venus inh 10µM, FMDV inh 28µM, VACV mCherry inh inconclusive (no result: FBPA Giardia inh)
Cc1nc(SC(C)C(=O)NCC2CCCO2)c2cc(-c3ccccc3)sc2n1 (stereo not drawn)	VACV mCherry inh 5µM (no result: FBPA Giardia inh)
CCN(CC)c1ccc(CNCCc2ccc(F)cc2)cc1	FMDV inh inconclusive, VACV mCherry inh 10µM
CN(C(=O)CCN1C(=O)/C(=C/c2ccc(F)cc2)SC1=S)C1CCS(=O)(=O)C1 (stereo not drawn)	VACV Venus inh 11.2µM, VACV mCherry inh inconclusive (no result: FBPA Giardia inh)
O=C(CCc1nc2ccccc2s1)N1CCOc2ccc(CN3CCc4sccc4C3)cc2C1	none (no result: FBPA Giardia inh)
CCCCN(CCCC)c1nc(-c2ccncc2)nc2ccccc12	FMDV inh 28µM (no result: VACV Venus inh, VACV mCherry inh)
CN(C)c1ccc(C(=C2c3ccccc3-c3ccccc32)c2ccc(N(C)C)cc2)cc1	none (no result: FMDV inh, FBPA Giardia inh)
CCOC(=O)c1c(NC(=O)/C=C/C(=O)O)sc(C)c1-c1ccc(F)cc1	FMDV inh 31.6µM, FBPA Giardia inh inconclusive
Cc1ccc(NC(=O)O/N=C/c2c(C)nn(C(C)(C)C)c2C)cc1Cl	FMDV inh 0.013µM
COc1ccc(-c2cc(CNC(=O)CCl)on2)cc1	VACV Venus inh 8.9µM, FMDV inh inconclusive (no result: VACV mCherry inh)
NC(=O)C1(N2CCCCC2)CCN(Cc2nc(-c3cccs3)no2)CC1	FMDV inh 35µM (no result: VACV Venus inh, VACV mCherry inh)
Cc1cccc(NS(=O)(=O)c2cccc(C(=O)N3CCN(c4ccccn4)CC3)c2)c1	none
Cc1ccc(-c2cc(C(F)(F)F)n3nc(C(=O)N4CCN5CCCC5C4)cc3n2)cc1 (stereo not drawn)	none
COc1ccc(N2CSC3=C(C#N)C(c4cc(OC)ccc4OC)CC(=O)N3C2)c(OC)c1 (stereo not drawn)	FBPA Giardia inh 1.58µM
COc1ccc(C(=O)c2ccc(O)cc2)c(O)c1O	FBPA Giardia inh 22µM
C[C@]12c3[nH]c4cc(-c5ccco5)ccc4c3CCN1C(=O)[C@@H](CC(=O)NCc1cccc(C(F)(F)F)c1)C[C@@H]2C(=O)N1CCCCC1	VACV Venus inh inconclusive, FMDV inh inconclusive, VACV mCherry inh 11µM (no result: FBPA Giardia inh)
